Giardia FBPA inh: blocks Giardia fructose-bisphosphate aldolase activity. purified Giardia FBPA. actives 0.71% (n = 290,000). AID 2451. Potency, µM (top dose mostly 59.6 µM), inactives show top-dose activity, negative = inhibition, hits mostly inhibitors; note: potency is the fitted concentration of half-maximal effect; % is set by controls: 0 for no effect and ±100 for the full control effect; nearly all actives have a fitted effect of over 55% in size
Target sequence (A8B2U2 whole entry, looked up): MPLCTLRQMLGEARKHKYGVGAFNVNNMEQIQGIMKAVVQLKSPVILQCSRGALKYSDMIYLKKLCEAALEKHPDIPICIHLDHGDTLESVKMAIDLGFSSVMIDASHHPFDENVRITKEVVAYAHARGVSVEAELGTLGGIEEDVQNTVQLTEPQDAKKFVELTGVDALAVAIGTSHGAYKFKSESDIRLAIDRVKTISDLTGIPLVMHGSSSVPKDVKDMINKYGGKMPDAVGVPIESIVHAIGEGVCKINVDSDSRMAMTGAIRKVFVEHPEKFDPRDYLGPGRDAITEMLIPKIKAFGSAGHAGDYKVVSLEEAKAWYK
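40 nM FBPA preincubated 10 min at RT with compound (up to 57.5 uM final), then substrate plus GAPDH/TPI/NAD/arsenate coupling and diaphorase/resazurin added. Fluorescence read after 20 min at RT, 525/598 nm.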
NS1 inh: blocks influenza NS1 protein function; Potency, µM (series often up to 46.1 µM), for the others: at the highest dose activity, positive = more growth; actives 0.4% (n = 270,000); AID 2326; calls by dose curve; note: potency is the fitted concentration of half-maximal effect; actives are rising curves; nearly all actives have a fitted effect of over 50% in size
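S. cerevisiae expressing influenza A NS1, grown in glucose, washed, then diluted 1:100 into pH 6.0 -URA galactose medium with 23 nl compound. Growth recovery read as OD600; NS1-free strain serves as control.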
Shiga toxin inh: inhibitors of Shiga toxin in Vero cells. Vero cells, Shiga toxin protein synthesis inhibition reporter. actives 9.2% (n = 290,000). inhibition, % at 38.7 µM; in the data active = inhibition mostly above about 28%, no sharp cut-off; inactive = mostly below about 43%; note: 0% is about no effect
Pf growth 96h: P. falciparum growth inhibition at 96 hours; P. falciparum luciferase reporter growth, 96 h; Potency, µM (highest dose often 28.7 µM), for the others: at the highest dose activity change, negative = inhibition, usual class: inhibitors; actives 6.9% (n = 320,000); AID 504834; note: potency is the fitted concentration of half-maximal effect; % is set by controls: 0 for no effect and ±100 for the full control effect
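Two parasite generations (96 h, 37 C, 5% CO2) of compound exposure in infected erythrocytes (0.05% parasitemia, 2% hematocrit). Luciferase-reporter P. falciparum; decreased luminescence indicates inhibited growth, aimed at apicoplast-acting delayed death.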
Cycloheximide cs: counter-screen hit for Shiga toxin inhibitors, cycloheximide | cell reporter, cycloheximide protein synthesis inhibition counterscreen | max response, % | actives 12% (n = 300,000); in the data active = max response mostly above about 13%, no sharp cut-off; inactive = mostly below about 14%; note: read at 38.3 µM for the half of the compounds with a filed dose; 0% is about no effect
Pf growth 48h: inhibits P. falciparum growth in the first generation, 48 h. P. falciparum luciferase growth in erythrocytes, 48 h. Potency, µM (titrated, usually from 28.7 µM), for the others: at the highest dose activity change, negative = inhibition, most hits filed as inhibitors. actives 5.9% (n = 310,000). AID 504832; note: potency is the fitted concentration of half-maximal effect; % is set by controls: 0 for no effect and ±100 for the full control effect
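Compounds are pin-transferred into medium, infected erythrocytes (2% hematocrit, 0.1% parasitemia final) are added, and plates sit one parasite generation at 37 C in 5% CO2. Detection reagent is then added and luminescence measured.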
Starred values were filed as active, the others as inactive; ? = inconclusive; . = not tested or not shown; + = active, no number; [ ] = remark or other dose. Most compounds without a hit are left out; they make up all but 21% or so of the library. Unless noted, calls come from the whole dose curve; as a rule, active = well fitted curve in the direction sought with a large enough effect; inconclusive = small, poorly fitted or top-dose-only effect, or another doubt; inactive = no such curve, though single readings can be large; an effect the other way counts as inactive or inconclusive.

SMILES	Giardia FBPA inh	NS1 inh	Shiga toxin inh	Pf growth 96h	Cycloheximide cs	Pf growth 48h
Cc1nn(-c2ccccc2)c(/N=C/c2ccccc2O)c1-c1ccccc1	1%	-10%	+	?	80*	101%
COC(=O)c1c(NC(=O)CCC(=O)O)sc(Cc2ccccc2)c1C	25%	-55%	-5	4%	1	12µM*
O=C1C2CCCN2c2ccc(S(=O)(=O)N3CCOCC3)cc2N1Cc1ccccc1F (stereo unspecified)	0%	?	-8	12µM*	-4	?
COC(=O)C1=C(c2c(C)noc2C)C[C@@H]2CC[C@H]1N2C(=O)NCCOc1ccccc1Cl	.	.	.	32%	.	?
O=C(CNC(c1ccccc1)c1ccccc1)Nc1ccccc1-c1ccccc1	-1%	-6%	-8	13µM*	-3	12µM*
O=S(=O)(c1ccccc1)N1CCC2(CCCN(c3ccncc3)C2)CC1	7%	.	.	.	.	.
O=[N+]([O-])c1ccc(/C=N/Nc2nc(N3CCCC3)nc(N3CCCC3)n2)o1	-18%	-8%	3	10µM*	7	.
Cc1ccc(N(C(=O)Cn2nnc(-c3ccccc3)n2)C(C(=O)NC2CCCCC2)c2ccccn2)cc1C (stereo unspecified)	6%	12%	-10	96%	-1	?
CC(C)n1ncc2c(C(=O)NCCc3ccc(F)cc3)cc(C3CC3)nc21	.	.	.	?	.	9.3µM*
CCOC(=O)Cn1c(=O)oc2cc(S(=O)(=O)NCCc3ccc(OCC)c(OCC)c3)ccc21	1%	12%	-20	34%	2	1%
CC(=O)Nc1ccc(OCC(O)Cn2cccn2)cc1 (stereo unspecified)	0%	15%	-7	-4%	-3	-1%
CC(=O)c1sc(NC(=O)c2ccccc2F)nc1C	1%	-15%	43*	305%	28*	221%
CC(=O)N1CCN(C(=O)CCc2nnc(CCCCc3ccccc3)o2)CC1	1%	4%	-14	12µM*	-4	-5%
N#Cc1c(N)nc2c(c1N)CC(COc1ccccc1)O2 (stereo unspecified)	4%	1%	52*	10%	37*	39%
Cc1ccc(NC(=O)CCn2c(=O)c3cccn3c3ccccc32)c(C)c1	-4%	-7%	-9	13µM*	-3	?
O=C(Nc1cccc2nsnc12)c1cccnc1	-14%	4%	-9	14%	-2	10%
C/C(=N\OC(=O)Nc1ccc(Cl)cc1)c1ccc(F)c(F)c1	-10%	-76%	54*	26%	17*	.
COc1ccccc1/C=C/c1nc(S(=O)(=O)c2ccccc2)c(N2CCC(C(N)=O)CC2)o1	-5%	-2%	5	?	12	-5%
CSCCCNC(=S)N1CCN(S(=O)(=O)c2cccc(C(F)(F)F)c2)CC1	1%	10%	-6	-93%	-3	10µM*
O=C(N/N=C/c1cc([N+](=O)[O-])c(N2CCOCC2)cc1N1CCOCC1)c1cccnc1	-1%	.	-16	-27%	-2	8%
COc1ccccc1N(C(=O)c1snc(C(N)=O)c1N)C(C(=O)NC1CCCC1)c1ccco1 (stereo unspecified)	0%	1%	-13	14%	-8	-17%
COc1ccc(-n2nc(C(=O)NCC(=O)N3CCCC(C)C3)c3ccccc3c2=O)cc1Cl (stereo unspecified)	6%	23%	36*	24%	17*	?
COc1cccc(/C=C/C(=O)OCC(=O)NC(=O)NC2CCCCC2)c1	.	.	.	9%	.	?
O=C(CSc1ccc(F)cc1)Nc1ccc(N2CCOCC2)cc1	0%	-17%	30	106%	27*	25%
C[C@@H](NC(=O)[C@@H]1Cc2ccccc2CN1)C(=O)NCC1CCCO1 (stereo partly specified)	.	-12%	-2	7%	-3	11%
SMILES	Giardia FBPA inh	NS1 inh	Shiga toxin inh	Pf growth 96h	Cycloheximide cs	Pf growth 48h
CC(C)NC(=O)CC(=O)N/N=C/c1ccc(Br)cc1	2%	24%	6	-5%	5	44%
O=C(O)c1cccc(N=NN2CCOCC2)c1	1%	3%	39	-12%	18*	7%
CCN1CCN(C(=S)c2ccc(Br)cc2)CC1	.	8%	23	34%	-5	18%
COc1ccc(C)cc1N(C(=O)c1snc(C(N)=O)c1N)C(C(=O)NC1CCCCC1)c1ccc(C)o1 (stereo unspecified)	1%	28%	-8	?	-8	9.3µM*
CCc1cc2c3c(c(=O)oc2cc1OCC(=O)OC)CCCC3	-5%	-67%	-8	?	-2	44%
CCOc1ccc2[nH]c3c(N4CCN(C(=O)c5ccco5)CC4)ncnc3c2c1	-12%	-8%	-4	12µM*	0	?
CCC(CC)NC(=O)CN1CCN(S(=O)(=O)c2cccs2)CC1	.	.	.	70%	.	36%
O=C(N/N=C/c1ccoc1)c1ccc(Br)cc1	4%	4%	36*	?	36*	-24%
O=[N+]([O-])c1ccc(Cc2cncc(O)c2)cc1	-9%	-3%	-13	23%	-3	-15%
